Data taken from PubChem BioAssay (NCATS).
Records with an inconclusive call do not appear. Where a call stands in place of a potency, no number is given. Values without a mark were called inactive. The source made the active and inactive calls. The call rests on the fitted dose curve; in most records, active means well fitted curve in the direction sought with a large enough effect; inconclusive means small, poorly fitted or top-dose-only effect, or another doubt; inactive means no such curve, though single readings can be large; an effect the other way counts as inactive or inconclusive.

Key:
[1] = tested on: KB-3-1; assay: Cytotoxic Profiling of Annotated Libraries Using Quantitative High-Throughput Screening (AID 1296008); conditions: Five cell lines viability, CellTiter-Glo ATP luminescence, 48-72 h; max response: stronger effect = lower value; further: nearly all actives have a fitted effect of over 60% in size
How it was run: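 Compounds were pin-transferred onto cells and incubated 48 or 72 hr at 37 degree Celsius, 95% humidity. CellTiter-Glo was added, plates sat 10 min at room temperature, then ATP-coupled luminescence was imaged as the viability read-out.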

[2] = tested on: C33A; assay: Primary qHTS to identify gynecologic anti-cancer compounds using libraries of approved drugs and bioactive compounds (AID 1345084); conditions: Gynecologic cancer cell panel viability, ATPlite luminescence, 48 h; series mostly up to 57.5 µM; further: nearly all actives have a fitted effect of over 55% in size
How it was run: (§1)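 48 h compound exposure at 37 C, 5% CO2; five-point qHTS. ATPlite luminescence readout of cell ATP.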

[3] = tested on: CASKI; assay: as above; conditions: Gynecologic cancer cell panel viability, ATPlite luminescence, 48 h; series mostly up to 57.5 µM
How it was run: as §1

[4] = tested on: Es-2; assay: as above; conditions: Gynecologic cancer cell panel viability, ATPlite luminescence, 48 h; series mostly up to 57.5 µM
How it was run: as §1

[5] = tested on: HeLa; assay: as above; conditions: Gynecologic cancer cell panel viability, ATPlite luminescence, 48 h; series mostly up to 57.5 µM
How it was run: as §1

[6] = tested on: Hek293T; assay: as above; conditions: Gynecologic cancer cell panel viability, ATPlite luminescence, 48 h, control line for the selectivity index; series mostly up to 57.5 µM
How it was run: as §1

[7] = tested on: JEG-3; assay: as above; conditions: Gynecologic cancer cell panel viability, ATPlite luminescence, 48 h; series mostly up to 57.5 µM
How it was run: as §1

[8] = tested on: OV90; assay: as above; conditions: Gynecologic cancer cell panel viability, ATPlite luminescence, 48 h; series mostly up to 57.5 µM
How it was run: as §1

[9] = tested on: PA-1; assay: as above; conditions: Gynecologic cancer cell panel viability, ATPlite luminescence, 48 h; series mostly up to 57.5 µM
How it was run: as §1

O=C(CCCCCCCCCCCCC1CCCC1)Nc1ccc(S(=O)(=O)c2ccc(NC(=O)CCCCCCCCCCCCC3CCCC3)cc2)cc1
max response [1]: 4.77%

CCOC(=O)Oc1c(OC)cc(C(=O)O[C@@H]2C[C@@H]3CN4CCc5c([nH]c6cc(OC)ccc56)[C@H]4C[C@@H]3[C@H](C(=O)OC)[C@H]2OC)cc1OC
max response [1]: 3.08%

COc1ccc(-c2noc(CC(=O)O)c2-c2ccc(OC)cc2)cc1
max response [1]: 2.01%

C[C@H](O)CN(C)C
max response [1]: 10.7%

CCCCC/C=C\CCC(=O)N[C@H]1[C@H](Oc2c3cc4cc2Oc2ccc(cc2Cl)[C@@H](O[C@@H]2O[C@H](CO)[C@@H](O)[C@H](O)[C@H]2NC(C)=O)[C@@H]2NC(=O)[C@H](NC(=O)[C@@H]4NC(=O)[C@H]4NC(=O)[C@@H](Cc5ccc(c(Cl)c5)O3)NC(=O)[C@H](N)c3ccc(O)c(c3)Oc3cc(O)cc4c3)c3ccc(O)c(c3)-c3c(O[C@H]4O[C@H](CO)[C@@H](O)[C@H](O)[C@@H]4O)cc(O)cc3[C@@H](C(=O)O)NC2=O)O[C@H](CO)[C@@H](O)[C@@H]1O
max response [1]: -12.7%

C[C@H](N)C(=O)N[C@@H](C)P(=O)(O)O
max response [1]: -6.78%

O=C(O)COc1ccc(CCNS(=O)(=O)c2ccccc2)s1
max response [1]: -3.19%

CO[C@H]1C[C@@H]2CC[C@@H](C)[C@@](O)(O2)C(=O)C(=O)N2CCCC[C@H]2C(=O)O[C@H]([C@H](C)C[C@@H]2CC[C@@H](OC(=O)C(C)(CO)CO)[C@H](OC)C2)CC(=O)[C@H](C)/C=C(\C)[C@@H](O)[C@@H](OC)C(=O)[C@H](C)C[C@H](C)/C=C/C=C/C=C/1C
Potency [2]: inactive | Potency [3]: inactive | Potency [4]: inactive | Potency [5]: inactive | Potency [6]: inactive | Potency [7]: inactive | Potency [8]: inactive | Potency [9]: inactive
